Screens deposited in PubChem BioAssay by several laboratories.
NR3A LBD binder: modulators (binders) of human NR3A ligand-binding domain; Tm shift relative to glycine control, % at 25 µM; 340,000 compounds, 2.5% hits; AID 1259313; NR3A LBD differential scanning fluorimetry, Tm shift; 0% = protein alone, 100% = glycine-bound protein;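 active = melting temperature shift of at least 10% of the positive control shift, at one fixed dose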
FAS-TE inh: FAS thioesterase (human) inhibition; recombinant FAS-TE, OMFH fluorogenic substrate, fluorescence endpoint; inhibition, % at 15 µM; 360,000 compounds, 0.67% hits; AID 602261;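 active = compounds whose normalised, plate-corrected inhibition of enzyme fluorescence in the single-dose primary screen is 50% or more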;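 note: 0% = DMSO with enzyme and 100% = substrate without enzyme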
ADAM17 inh: ADAM17 inhibition, QFRET primary screen. P78536. recombinant ADAM17, EDANS/DABCYL FRET peptide cleavage. inhibition, % at 6.95 µM. 370,000 compounds, 0.83% hits. AID 720648;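 active = inhibition above the mean of compounds lying between control limits plus 3 SD, set per campaign, cut at about 8.5% in these data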;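 note: 0% = DMSO-only wells as the low control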
HGIII-sPLA2 inh: Inhibits HGIII-sPLA2 liposome hydrolysis, primary screen; QFRET BODIPY PC-A2 liposome hydrolysis, fluorescence; AID 743126; inhibition, % at 12.2 µM; Q9NZ20; 370,000 compounds, 0.56% hits;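 active = inhibition above mean plus 3 SD of compounds lying within the high and low control bounds, cut at about 19% in these data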;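 note: 0% = median of test compound wells and 100% = no enzyme DMSO wells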
Target sequence (Q9NZ20 whole entry, looked up): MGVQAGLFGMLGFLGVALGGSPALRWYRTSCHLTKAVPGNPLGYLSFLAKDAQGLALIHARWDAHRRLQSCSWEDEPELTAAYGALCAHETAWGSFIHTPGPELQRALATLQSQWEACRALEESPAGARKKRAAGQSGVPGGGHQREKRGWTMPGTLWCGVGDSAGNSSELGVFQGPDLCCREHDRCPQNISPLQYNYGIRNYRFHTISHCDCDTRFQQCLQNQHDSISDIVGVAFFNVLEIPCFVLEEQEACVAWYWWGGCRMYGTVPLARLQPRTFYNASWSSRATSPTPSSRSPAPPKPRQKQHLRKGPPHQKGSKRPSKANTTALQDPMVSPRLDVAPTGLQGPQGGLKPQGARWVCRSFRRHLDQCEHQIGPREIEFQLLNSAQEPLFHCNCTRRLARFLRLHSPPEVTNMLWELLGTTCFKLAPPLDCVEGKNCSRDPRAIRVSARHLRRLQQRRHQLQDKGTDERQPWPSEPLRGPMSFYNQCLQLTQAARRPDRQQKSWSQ
ADAM10 inh: ADAM10 inhibition, QFRET primary screen. O14672. recombinant ADAM10, EDANS/DABCYL FRET peptide cleavage, 3 h. inhibition, % at 7 µM. 370,000 compounds, 0.62% hits. AID 720582;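 active = inhibition above a per-campaign cutoff equal to the mean of compounds falling between control-based bounds plus 3 SD, cut at about 20% in these data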;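 note: 0% = DMSO wells while the 100% control is not disclosed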
FAS-TE inh conf: confirmation of human fatty acid synthase thioesterase inhibitors; shares compounds with FAS-TE inh; 2,300 compounds, 45% hits; AID 624325; inhibition, % at 15 µM; recombinant FAS-TE, OMFH fluorogenic substrate, fluorescence;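 active = compounds inhibiting the enzyme by at least 50% at 15 µM in any one of the replicates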;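 note: 0% = enzyme with DMSO only and 100% = wells lacking enzyme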
* hit, by the source's call; . = not tested or not shown; ! = a repeat was not active. This is a sample that favours compounds with a hit; in the whole collection about 4.3% have one here.

SMILES	NR3A LBD binder	FAS-TE inh	ADAM17 inh	HGIII-sPLA2 inh	ADAM10 inh	FAS-TE inh conf
COc1ccc(CC(=O)Nc2ccc(OC)nc2)cc1	-0.9	-10.7	-0.3	5.7	5.6	.
O=C(N/N=C/c1c(F)cccc1Cl)C1CC1	-0.7	-2.7	-4.0	6.1	3.2	.
COc1cc(NS(=O)(=O)c2ccc(NS(=O)(=O)c3ccccc3)cc2)nc(OC)n1	0.5	-2.7	-0.3	-9.1	4.2	.
CCCCCCCCN1CN2Cc3cc(OC)ccc3C2CS1(=O)=O (configuration not stated)	.	.	3.4	-2.1	1.3	.
CCOC(=O)C1CCN(c2nc3c(C)cccn3c(=O)c2/C=C(\C#N)S(=O)(=O)c2ccccc2)CC1	1.5	64.8*	1.2	-0.3	6.0	5.2
OCCCn1c(C2CCCN2c2nc(-c3ccc(F)cc3)cs2)nc2cc(C(F)(F)F)ccc21 (configuration not stated)	-3.9	39.9	5.5	7.1	11.7	.
CCCNC(=O)/C(=C/c1cn(S(=O)(=O)N(C)C)c2ccccc12)NC(=O)c1ccc(OC)cc1	1.5	80.9*	-0.4	0.4	-5.1	87.6*
CCSc1nc2ccccc2n1Cc1cccc([N+](=O)[O-])c1	2.0	58.7*	-3.8	0.6	3.8	19.7
CC[C@@]12C(=O)N(c3cccc(F)c3)C(=O)N1[C@H](c1ccc(Cl)cc1)[C@@H]1C(=O)N(C3CCCCC3)C(=O)[C@@H]12	-2.4	66.6*	3.9	-17.8	5.9	22.1
COc1cc(C(=O)Oc2ccccc2/C=N/NC(=O)c2ccc(Cl)cc2)cc(OC)c1OC	-3.1	54.2*	2.6	16.1	-2.9	21.6
Cc1cccn2c(=O)c(/C=C(\C#N)S(=O)(=O)c3ccccc3)c(N3CCCCC3)nc12	-0.4	54.0*	-30.2	-5.6	-65.6	5.2
Cc1ccc(C2=CCN(C)C(=O)N2c2ccc([N+](=O)[O-])cc2)cc1	.	.	1.9	0.3	1.2	.
Cc1ccc(NC(=O)c2ccc(CS(=O)(=O)Cc3ccccc3C)o2)c(C)c1	.	.	-0.6	7.0	-11.2	.
O=S1(=O)c2ccc(N3CCN(Cc4ccccc4F)CC3)cc2Oc2ccccc2CN1Cc1cn(Cc2ccccc2C(F)(F)F)nn1	.	.	0.3	4.3	-1.7	.
CSc1ccc(CN2C(=O)C(F)(F)Oc3c(C(C)=O)cccc32)cc1	.	51.8*	.	.	.	59.0*
CC(=O)Nc1sc(N/N=C\c2ccc(O)cc2)nc1-c1cccs1	0.3	1.9	-10.1	2.6	-7.2	.
CCN(Cc1cccs1)c1ncnc2ccc(-c3ccc4c(c3)OCO4)cc12	.	.	-32.0	-12.9	-99.7	.
Cc1ccc(CN2C(=O)C(Cc3ccccc3)Nc3ncnc(N4CCN(c5ccccc5)CC4)c32)cc1 (configuration not stated)	0.1	62.4*	8.5	11.0	13.9	12.0
O=C(Nc1cccc(NC(=O)c2ccc(-c3ccc(Br)cc3)o2)c1)c1ccccc1	-8.3	22.1	-8.2	5.9	-5.6	.
CCN(CC)S(=O)(=O)c1ccc(N/N=C/c2ccccc2OCC(=O)O)c([N+](=O)[O-])c1	-5.9	20.1	-2.8	-19.2	-3.2	.
CCOC1=C2[C@H](c3ccc(Cl)cc3)N(S(=O)(=O)c3ccc(C)cc3)C[C@H]2n2c(=O)n(-c3ccccc3)c(=O)n2C1	.	55.7*	-3.5	-0.2	-2.8	12.8
O=C1CSc2ccc(C(=O)Nc3cccc(S(=O)(=O)Nc4ccc(Br)cc4)c3)cc2N1	28.2*	50.0*	16.6*	-48.2	47.9*	20.6
Cc1nnsc1C(=O)N/N=C/c1ccccc1	0.2	-4.3	-0.5	-5.6	2.9	.
CC1(C(=O)NS(=O)(=O)c2ccc(C#N)cc2)CCN1C(=O)Cc1ccc(Cl)cc1Cl (configuration not stated)	.	55.0*	-3.2	-3.4	-15.4	70.4*
Cc1ccc(NC(=O)CCNC(=O)c2ccc([N+](=O)[O-])cc2)cc1C	-4.5	64.5*	3.2	-0.5	5.3	68.9*
SMILES	NR3A LBD binder	FAS-TE inh	ADAM17 inh	HGIII-sPLA2 inh	ADAM10 inh	FAS-TE inh conf
O=C(c1ccccc1)c1ccc(OCCn2cnc3ccccc3c2=O)cc1	-0.1	20.2	-3.5	-17.4	8.7	.
CN(C)S(=O)(=O)c1ccc(/C(O)=C2/C(=O)C(=O)N(Cc3cccnc3)C2c2ccncc2)cc1 (configuration not stated)	1.4	-10.9	-0.5	5.7	-3.7	.
COc1ccc(C2c3c(-c4ccccc4O)n[nH]c3C(=O)N2Cc2ccco2)cc1OC (configuration not stated)	-2.5	-60.0	2.4	-49.4	5.1	.
CCCCOC(=O)CSc1nc(N)c(C#N)c(-c2ccc(OCC)cc2)c1C#N	-9.3	-2.3	-5.3	5.2	3.4	.
Cc1cccc(NC(=O)NCCc2ccc(Cl)cc2)c1	7.0	1.7	-2.7	-4.0	-6.5	.
COc1ccc(NC(=O)CSc2ncnc3scc(-c4ccc(C)cc4)c23)cc1OC	.	.	1.4	-1.8	2.2	.
COc1ccc2c(c1)C(NC(=O)C(F)(F)F)CC21CCCCC1 (configuration not stated)	.	.	-1.0	1.5	4.0	.
COc1ccc(OC)c(C(c2nnnn2Cc2ccco2)N2CCN(C)CC2)c1 (configuration not stated)	-1.1	-9.1	0.0	4.4	7.0	.
CC(=O)c1cccc(OC(=O)Oc2cccc(C(C)=O)c2)c1	-2.8	50.1*	-4.0	1.0	1.3	68.8*
COc1ccc(C(=O)N/C(=C\c2cn(S(=O)(=O)N(C)C)c3ccccc23)C(=O)NCCCn2ccnc2)cc1	3.3	54.0*	3.8	-15.7	2.3	37.5
COc1ccc(C/C(N)=N/OC(=O)c2cccc([N+](=O)[O-])c2)cc1	13.7*	54.0*	-1.2	3.9	7.6	48.1*
COc1ccc(/C=C/C(=O)Nc2cccc(C(C)=O)c2)cc1	-8.2	-0.9	1.6	-11.0	9.4	.
Cc1cc(Cl)ccc1NC(=O)COC(=O)c1cc([N+](=O)[O-])ccc1N1CCOCC1	-0.4	76.7*	1.7	-4.4	6.4	79.2*
O=C(CC1S/C(=N/N=C/c2cccs2)NC1=O)Nc1ccc(Cl)c(Cl)c1 (configuration not stated)	28.5*	17.4	-2.9	-2.9	-5.8	.
CCSc1n[nH]c2nc3c(c(=O)n12)C1(CCCC1)Cc1ccccc1-3	-3.7	-35.1	-14.6	2.0	-42.6	.
Cc1ccc2nc(-c3ccc(NC(=O)CSc4nnc(-c5cccc(Cl)c5)n4Cc4ccco4)cc3)sc2c1	.	.	-49.0	-0.2	-167.1	.
O=c1oc(-c2ccccc2F)nc2scc(-c3ccccc3)c12	1.9	85.6*	2.1	-1.0	4.8	36.5*
Cc1ccc(NC(=O)C2CCN(S(=O)(=O)c3ccc(C(C)(C)C)cc3)CC2)cc1S(=O)(=O)N1CCOCC1	-8.6	88.9*	-0.4	-10.1	3.0	31.2
COCCn1c(SCc2cccc([N+](=O)[O-])c2)nc2ccccc2c1=O	0.9	51.4*	1.0	-4.1	5.2	11.6
